Experiment in all cases: PBM binding z-score (relative to random genomic background probes); higher = stronger binding; sequences stand for … in GC…GCGATTGACAGCGTAGAATGAAGG
Assay [1] concerns FXR:RXRa (NR concentration 270 nM, RXRa partner concentration 90 nM). An outline of the steps:
(§1)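 Custom Agilent 4×180K protein-binding microarrays carried double-stranded probes, each with a 34-nt variable region. These regions held direct-repeat seeds, single-nucleotide variants, half-site ablations and random human genomic background sequences. Ligand-free nuclear receptor dimers were incubated on the arrays for 1 h, antibodies against each partner (one per run) detected binding, and scanned fluorescence was regression-normalized. Binding z-scores take the random background probes as reference.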

For assay [2], the system named is LXRa:RXRa (NR concentration 270 nM, RXRa partner concentration 90 nM). An outline of the steps:
as §1

The subject of assay [3] is LXRa homodimer (NR concentration 270 nM). The method in brief: as §1
The test system of assay [4] is LXRb:RXRa (NR concentration 270 nM, RXRa partner concentration 90 nM). An outline of the steps: as §1
Assay [5] relates to LXRb homodimer (NR concentration 270 nM). The method in brief: as §1
Assay [6] deals with PPARa:RXRa (NR concentration 270 nM, RXRa partner concentration 90 nM). The method in brief:
as §1

Assay [7] deals with PPARg:RXRa (NR concentration 180 nM, RXRa partner concentration 90 nM). An outline of the steps:
as §1

The test system of assay [8] is PPARg:RXRa 270nM:90nM, anti-RXR (NR concentration 270 nM, RXRa partner concentration 90 nM). The method in brief: as §1
For assay [9], the system named is PPARg:RXRa 30nM:10nM, anti-RXR (NR concentration 30 nM, RXRa partner concentration 10 nM). An outline of the steps:
as §1

In assay [10] the test system is PPARg:RXRa 90nM:30nM, anti-RXR (NR concentration 90 nM, RXRa partner concentration 30 nM). An outline of the steps:
as §1

Assay [11] deals with PPARg:RXRa DBDmut IVT, anti-RXR (DBD mutation: RXRa K156A/R161A, NR concentration 270 nM, RXRa partner concentration 90 nM). An outline of the steps: as §1
In assay [12] the test system is PPARg:RXRa IVT, anti-PPARg (NR concentration 270 nM, RXRa partner concentration 90 nM). The method in brief: as §1
Assay [13] deals with PPARg DBDmut:RXRa IVT, anti-PPARg (DBD mutation: PPARg1 K132A/R137A, NR concentration 270 nM, RXRa partner concentration 90 nM). The method in brief: as §1
Assay [14] has as its system PPARg DBDmut IVT, anti-PPARg (DBD mutation: PPARg1 K132A/R137A, NR concentration 270 nM). The method in brief:
as §1

The subject of assay [15] is PPARg homodimer (NR concentration 180 nM). The method in brief:
as §1

Assay [16] relates to PXR:RXRa (NR concentration 270 nM, RXRa partner concentration 90 nM). The method in brief: as §1
Assay [17] deals with PXR homodimer (NR concentration 270 nM). The method in brief: as §1
Assay [18] has as its system RARa:RXR (NR concentration 270 nM, RXRa partner concentration 90 nM). An outline of the steps:
as §1

The test system of assay [19] is RARa homodimer (NR concentration 270 nM). The method in brief:
as §1

Assay [20] relates to RARb:RXRa (NR concentration 270 nM, RXRa partner concentration 90 nM). The method in brief: as §1

Turning to TCTACTAGGTCAACGATGGTCAGCTAATCTGCTA, the PBM binding z-score was 3.61 in assay [1]; 3.2 in assay [2]; 0.626 in assay [3]; 2.29 in assay [4]; 0.75 in [5]; 4.36 in assay [6]. Also, the PBM binding z-score in [7] was 6.19; in assay [8], 6.03; in assay [9] it was 4.97; in assay [10], 5.88; in assay [11], 7.66; in assay [12], 7.96. Besides, the PBM binding z-score in assay [13] worked out at 1.25; in assay [14], 1.79; in assay [15] it was 1.93; in [16], 1.93; in assay [17], 0.246; in assay [18], 2.54. The PBM binding z-score is 1.28 in [19] and 4.23 in [20].
For the sequence CAAACTAGGTCACGCAAGGTCAAAGTCGAATGAC, the PBM binding z-score in assay [1] came out at 7.41; in [2], 7.71; in assay [3], 7.2; in [4] it was 7.01; in assay [5], 1.72; in assay [6] it was 6.75. Also, the PBM binding z-score in assay [7] worked out at 10.2; in assay [8], 7.79; in assay [9], 6.97; in assay [10] it was 8.64; in assay [11], 8.48; in [12] it was 9.3. For the same sequence, the PBM binding z-score in [13] worked out at 4.39; in assay [14] it was 5.78; in assay [15] it was 5.5; in assay [16], 7.23; in assay [17] it was 3.2; in assay [18] it was 6.68. The PBM binding z-score in assay [19] came to 4.04; in assay [20] it was 5.5.
In the case of ACTGTTAGTTGACTTAGGGCAACCGATACGACGC, the PBM binding z-score in assay [1] worked out at 0.539; in assay [2], 0.575; in [3], 0.206; in assay [4] it was 0.367; in [5], 1.15; in assay [6] it was 0.0221. Further, the PBM binding z-score in [7] is 0.731; in [8], 0.221; in assay [9], 0.105; in assay [10], -0.111; in assay [11], 0.0464; in assay [12] it was 0.607. In addition, the PBM binding z-score turned out to be 0.909 in assay [13]; 0.844 in assay [14]; 0.977 in [15]; 0.277 in [16]; 0.341 in assay [17]; 0.582 in [18]. Moreover, the PBM binding z-score amounted to 0.354 in assay [19] and 1.04 in assay [20].
As to TCTTGTAGATCAAAGGTTCAGAAAGCCGAAGCCT, the PBM binding z-score was 0.694 in assay [1]; 0.971 in assay [2]; 0.565 in assay [3]; 0.863 in assay [4]; 0.0761 in assay [5]; 2.17 in assay [6]. For the same sequence, the PBM binding z-score in assay [7] stood at 3.23; in [8] it was 5.21; in [9], 4.26; in [10], 5.21; in assay [11], 1.88; in assay [12], 1.55. Besides, the PBM binding z-score in assay [13] is 0.156; in assay [14], 0.203; in assay [15] it was 0.638; in assay [16] it was 0.73; in assay [17], -0.103; in assay [18] it was 1.13. Besides, the PBM binding z-score is -0.254 in assay [19] and 0.898 in [20].
With TCATATAGGGAAATGCTAGGTGAAAGTCCGATCT, the PBM binding z-score was 1.31 in assay [1]; 0.732 in assay [2]; 0.053 in assay [3]; 0.609 in [4]; -0.0156 in [5]; 0.83 in assay [6]. The PBM binding z-score in assay [7] is 0.563; in [8], 2.3; in assay [9], 3.82; in assay [10], 2.91; in [11], 2.89; in [12], 1.33. Besides, the PBM binding z-score in [13] was found to be 1.18; in [14], 0.79; in [15], 0.712; in [16], 0.607; in assay [17] it was 0.552; in assay [18] it was 0.746. In addition, the PBM binding z-score is 0.849 in assay [19] and 0.226 in assay [20].
With TATAGTTGGTCACGGAGGTCACACACGACGGGTA, the PBM binding z-score in assay [1] came out at 3.47; in assay [2], 3.92; in [3], 3.29; in assay [4], 3.47; in assay [5], 1.25; in assay [6], 4.09. Also, the PBM binding z-score in assay [7] was 4.49; in [8] it was 3.8; in assay [9] it was 1.92; in assay [10] it was 3.19; in assay [11], 1.03; in assay [12] it was 4.52. Also, the PBM binding z-score was 1.35 in [13]; 2.08 in assay [14]; 2.56 in assay [15]; 4.66 in [16]; 1.06 in assay [17]; 4.48 in [18]. Also, the PBM binding z-score stood at 1.98 in assay [19] and 4.09 in assay [20].

The record behind these values is the supplement of paper PMC6555819.
